Results as given in PubChem BioAssay AID488932 (Broad Institute, 2010).
Results with a measured potency or affinity are listed apart. Calls of active or inactive are those of the source.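 Rule for the calls: active = growth signal falls, with fitted half-maximal dose at most ten times the top valid dose; inconclusive = flat curve with a partial drop, or a poorly fitting curve; inactive = the rest, including compounds that raise signal.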

Experiment: Candida albicans growth inhibition, agent alone, dose response, counter-screen for reversing antifungal drug resistance, CaCi-2 strain, no fluconazole, dry powder, set 4 (AID 488932)
Details: C. albicans CaCi-2 (fluconazole-resistant clinical isolate) growth, Alamar Blue, 48 h; series mostly up to 26 µM
With `O=C(Nc1ccc(C(F)(F)F)cc1)N1CCN(c2ccnc3cc(Cl)ccc23)CC1` the outcome was “inactive”. In the case of `COc1ccc2c(N3CCN(C(=O)c4ccc(Cl)cc4)CC3)ccnc2c1`, the outcome is reported as “inactive”. In the case of `O=C(c1ccc(Cl)cc1)N1CCN(c2ccccn2)CC1`, the outcome is reported as “inactive”. For `Cc1ccc(C(=O)N2CCN(c3ccnc4cc(Cl)ccc34)CC2)cc1`, the outcome was “inactive”.
